According to PubChem BioAssay:
Where “and” joins values, the source holds several entries; their conditions need not be identical. Equal values may be shown once. Calls of active or inactive are those of the source. Unless noted, the rule behind the calls is not given here.

Legend:
[1] = circadian clock period modulators, cell-based, LOPAC library, luminescence reporter (AID 2774); settings: circadian reporter cells, at 7 µM, actives lie on both sides;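 note: values are relative to mean of DMSO wells on each plate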
[2] = test system: Hepatitis C virus NS3 helicase; assay: HCV NS3 helicase inhibitors, primary screen, biochemical, fluorescence polarization, LOPAC1280 library (AID 687035; in the data active = inhibition above about 37%); settings: Purified HCV NS3 helicase, Cy5-dT15 ssDNA binding fluorescence polarization; stronger effect = higher value; concentration not given here
[3] = Cy5 fluorescence quenching or enhancement artefacts, artefact control for HCV NS3 helicase inhibitor project, biochemical, LOPAC1280 (AID 687037); settings: Cy5-DNA-NS3h complex fluorescence interference counterscreen
[4] = test system: Aerobactin synthetase IucA (Klebsiella pneumoniae); assay: IucA aerobactin synthetase inhibitors, biochemical, Tocris library, absorbance (AID 1345561); settings: purified IucA enzyme assay, absorbance (OD) read-out; stronger effect = lower value;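 tested at 8 µM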;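 note: 100% = enzyme without compound and 0% = no enzyme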
[5] = sensitizers of A549 cells to miR-34 induction, primary screen, imaging, A549 dox-inducible miR-34, nuclei and caspase counts (AID 1347080;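 active = compounds whose cell count with miR-34 switched on is under 0.7 times the count with it off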); settings: A549 miR-34 inducible, Hoechst nuclei count, 48 h
[6] = phospholipid biosynthesis inhibitors in animal cells, primary screen, cell-based, LOPAC library, screen 4 (AID 1347384); settings: phospholipid biosynthesis inhibition screen, at 10 µM
[7] = viability rescue of complex I mutant cybrids, primary screen, cell-based, galactose medium, ATP luminescence (AID 1645843;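 active = z-score of at least 1.8 in each of two replicates, scored against plate mean and spread of sample wells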;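 note: positive z means more ATP and so rescue of galactose-driven cybrid death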); settings: complex I mutant cybrid cells, 72 h, stronger effect = higher value
[8] = inhibitors of Cryptococcus chitosan production, flow cytometry, Cibacron Brilliant Red staining (AID 1347148); settings: Cryptococcus neoformans chitosan, stronger effect = lower value; at 10 µM unless noted;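 note: compound exposure lasted three days at 37 degrees C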
[9] = survival rescue of mitochondrial mutant cells in low glucose, primary screen, MELAS cybrids, Rieske KO mouse fibroblasts, CellTiter-Glo (AID 1508586;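 active = mean z-score across replicates of 1.96 or higher in either the MELAS or the Rieske mutant cell line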;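 note: z relative to plate mean and SD of compound and empty wells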)
[10] = liver-stage malaria parasite growth inhibition, primary screen, cell-based, HepG2, luciferase luminescence, HepG2 viability (AID 624349; in the data active = parasite load remaining mostly below about 12%, no sharp cut-off; inactive = mostly above about 10%;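 note: 100% = mean of DMSO negative control wells on the same plate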); settings: P. berghei liver stage in HepG2, luciferase luminescence, concentration not given here; parasite load remaining: stronger effect = lower value; viability: measured here: HepG2 viability without parasites
[11] = stronger effect = lower value, cell number ratio, induced over uninduced
[12] = measured here: relative caspase fold change +Dox/-Dox
[13] = measured here: total cells with miR-34 induction, stronger effect = lower value
[14] = measured here: total cells without miR-34 induction
[15] = MELAS cybrid survival, CellTiter-Glo 48 h, stronger effect = higher value
[16] = Rieske KO mouse fibroblast survival, CellTiter-Glo 72 h

SMILES | period change [1] | inhibition [2] | fluorescence ratio (interference) [3] | remaining activity [4] | fold change [5, 11] | fold change [5, 12] | cell count [5, 13] | cell count [5, 14] | outcome [6] | z-score [7] | fold fluorescence [8] | z-score [9, 15] | z-score [9, 16] | parasite load remaining [10] | viability [10]
N[C@H](C(=O)O)c1cc(O)cc(O)c1 | 0.11 h (inactive) | -1% (inactive) | 1.1 (inactive) | 115% (inactive) | 1.01 (inactive) and 0.963 (inactive) | 1.04 and 0.77 | 10300 and 8780 | 10200 and 9120 | inactive | 0.215 (inactive) and -0.05 (inactive) | – | – | – | – | –
O=C1NC(=O)c2cc(Nc3ccccc3)c(Nc3ccccc3)cc21 | – | 0% (inactive) | 1 (inactive) | 123% (inactive) | 1.14 (inactive) and 0.996 (inactive) | 1.65 and 1.45 | 3180 and 3240 | 2790 and 3260 | inactive | -1.08 (inactive) and -0.55 (inactive) | – | – | – | – | –
Cc1ccc(O)c(N=Nc2ccccc2)n1 | -0.01 h (inactive) | 1% (inactive) | 0.9 (inactive) | 110% (inactive) | 0.956 (inactive) and 0.932 (inactive) | 0.751 and 0.659 | 10100 and 8850 | 10500 and 9490 | inactive | 1.16 (inactive) and 0.96 (inactive) | – | – | – | – | –
O=C(Nc1ccccc1)c1cc([N+](=O)[O-])ccc1Cl | -0.23 h (inactive) | -5% (inactive) | 1 (inactive) | 120% (inactive) | – | – | – | – | inactive | -0.715 (inactive) and -0.72 (inactive) | 3.58 [at 180.7 µM] (inactive) | -0.372 (inactive) | 0.0531 | – | –
O=[N+]([O-])c1cccc2c(Br)[nH]nc12 | -0.085 h (inactive) | -1% (inactive) | 0.9 (inactive) | 94.1% (inactive) | – | – | – | – | inactive | 1.04 (inactive) and -0.23 (inactive) | 16.8 [at 206.6 µM] (inactive) | – | – | – | –
CCCCCCCCc1ccc(-c2ccc(C(=O)O)cc2)cc1 | – | 0% (inactive) | 1 (inactive) | 95.4% (inactive) | 0.939 (inactive) and 0.915 (inactive) | 0.89 and 1.73 | 8400 and 8360 | 8950 and 9140 | inactive | 0.205 (inactive) and -0.145 (inactive) | – | – | – | – | –
COc1ccc(CCCOC(Cn2ccnc2)c2ccc(OC)cc2)cc1 (centres undefined) | – | – | – | 113% (inactive) | 1.01 (inactive) and 1.05 (inactive) | 1.53 and 0.475 and 0.778 | 1590 and 4390 and 2690 | 1570 and 4170 and 2650 | – | -0.775 (inactive) | – | – | – | – | –
Nc1nc2c(cnn2CCc2ccccc2)c2nc(-c3ccco3)nn12 | – | 0% (inactive) | 1 (inactive) | 107% (inactive) | 0.995 (inactive) and 1.05 (inactive) | 1.09 and 1.04 | 10300 and 7560 | 10400 and 7200 | inactive | 0.15 (inactive) and -0.35 (inactive) | – | – | – | – | –
CN/C(=C/[N+](=O)[O-])NCCSCc1ccc(CN(C)C)o1 | – | – | – | 114% (inactive) | 0.9 (inactive) and 0.849 (inactive) and 0.891 (inactive) | 0.927 and 0.503 and 1.27 | 8480 and 7980 and 9140 | 9410 and 10300 | – | -0.09 (inactive) and 0.3 (inactive) | – | -0.0746 (inactive) and -0.291 (inactive) | -0.171 and 0.538 | 43.4% (inactive) and 51.6% (inactive) | 47.5% and 107%
